The source made the active and inactive calls. The calls were made as follows: active = hit-call score of the fitted dose curve at least 0.9, where 1 is the maximum; inactive = score below 0.9.
These compounds were tested against rat Glutamate (Kainate, Non-Selective), conducted at France lab site, Grik1 (gene 29559) (UniProt P22756) (assay: ERF_FR_LGIC_rGRIK1: Eurofins (ERF) Ion Channel [3H] Kainic acid Binding LeadHunter Assay for rat Glutamate (Kainate, Non-Selective), conducted at France lab site).
Sequence of rat Glutamate (Kainate, Non-Selective), conducted at France lab site, Grik1 (gene 29559) (P22756 whole entry, looked up): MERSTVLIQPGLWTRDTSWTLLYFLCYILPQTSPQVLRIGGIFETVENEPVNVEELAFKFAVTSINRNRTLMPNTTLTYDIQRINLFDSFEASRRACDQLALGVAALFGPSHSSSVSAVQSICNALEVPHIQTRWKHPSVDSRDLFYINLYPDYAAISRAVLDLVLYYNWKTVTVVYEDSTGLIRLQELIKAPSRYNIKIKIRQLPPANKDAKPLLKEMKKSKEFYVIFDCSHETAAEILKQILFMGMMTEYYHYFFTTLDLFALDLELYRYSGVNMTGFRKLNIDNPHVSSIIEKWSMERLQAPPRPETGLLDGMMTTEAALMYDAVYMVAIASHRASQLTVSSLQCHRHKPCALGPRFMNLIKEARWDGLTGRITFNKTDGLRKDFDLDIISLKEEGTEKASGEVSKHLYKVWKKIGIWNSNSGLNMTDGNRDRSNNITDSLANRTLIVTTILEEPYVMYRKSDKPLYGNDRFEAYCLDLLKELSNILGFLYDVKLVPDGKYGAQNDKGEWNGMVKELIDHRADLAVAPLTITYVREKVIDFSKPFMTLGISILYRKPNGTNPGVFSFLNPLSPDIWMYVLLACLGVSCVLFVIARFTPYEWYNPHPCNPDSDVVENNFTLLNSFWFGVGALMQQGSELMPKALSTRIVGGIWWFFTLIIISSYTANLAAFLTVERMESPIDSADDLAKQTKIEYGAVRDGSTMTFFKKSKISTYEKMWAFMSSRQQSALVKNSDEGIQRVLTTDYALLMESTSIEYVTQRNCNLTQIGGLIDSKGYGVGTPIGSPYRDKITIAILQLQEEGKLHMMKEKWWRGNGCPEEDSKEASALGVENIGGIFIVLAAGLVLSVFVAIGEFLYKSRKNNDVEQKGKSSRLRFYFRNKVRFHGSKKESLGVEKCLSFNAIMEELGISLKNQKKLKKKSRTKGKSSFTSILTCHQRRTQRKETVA
Protocol: ERF_FR_LGIC_rGRIK1 is a biochemical, single-readout assay that uses extracted gene-proteins in a cell-free assay. Measurements were taken 1 hour after chemical dosing in a 96-well plate. See Glutamate (Kianate, Non-Selective) Rat Ion Channel [3H]- Kainic acid Binding Assay, Cerep.ERF_FR_LGIC_rGRIK1 is an assay component calculated from the ERF_FR_LGIC_rGRIK1 assay. It is designed to measure radioligand binding using a type of binding reporter as detected by scintillation counting with radiometry technology.Data from the assay component ERF_FR_LGIC_rGRIK1 was analyzed at the assay endpoint, ERF_FR_LGIC_rGRIK1, in the positive analysis fitting direction relative to DMSO as the negative control and baseline of activity. Using a type of binding reporter, loss-of-signal activity can be used to understand changes in binding as they relate to gene GRIK1. To generalize the intended target to other relatable targets, this assay endpoint is annotated to the ion channel intended target family, where the subfamily is ligand-gated (glutamate, Ionotropic).
Glutamate kainite receptor containing membranes are prepared from brain cortices from male Wistar rats in Tris-HCl buffer pH 7.4. A 10 mg aliquot is incubated with 5 nM [3H]Kainic acid for 60 minutes at 4C. […] Membranes are filtered and washed, the filters are then counted to determine [3H]Kainic acid specifically bound.
With `O=C(/C=C/c1ccc(O)cc1)CC(=O)/C=C/c1ccc(O)cc1` the AC50 was 2.87 µM (active).
